Laboratory results from PubChem BioAssay (NCI).
This is part of a sample that, as a whole, favours compounds with a hit. Of some 83,000 tested, about 20% had one in any assay.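 How to read the values: 0–100, growth inhibition (40 = 60% inhibited); 0, no net growth; -100 to 0, cell death (-40 = 40% of starting cells died; -100 = all dead).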 Activity calls are given as the source filed them. The calls were made as follows: active = growth percent below 10; inactive = the rest.

Key:
Assay in all cases: NCI-60 one-dose screen, 48 h (100 = growth as untreated, 0 = no growth, -100 = all killed)
Settings in all cases: 10 µM unless noted
[1] = tested on: NCI-H23 lung
[2] = tested on: NCI-H226 lung
[3] = tested on: NCI-H322M lung
[4] = tested on: HOP-62 NSCLC
[5] = tested on: NCI-H460 lung
[6] = tested on: HOP-92 NSCLC
[7] = tested on: NCI-H522 lung
[8] = tested on: A549/ATCC NSCLC
[9] = tested on: 786-0 renal
[10] = tested on: DU-145 prostate
[11] = tested on: K-562 leukemia
[12] = tested on: MALME-3M melanoma
[13] = tested on: MDA-MB-231 breast
[14] = tested on: RXF 393 renal
[15] = tested on: SF-268 CNS
[16] = tested on: SF-295 CNS
[17] = tested on: SF-539 CNS
[18] = tested on: UACC-257 melanoma
[19] = tested on: M14 melanoma
[20] = tested on: COLO 205 colon

Measured: growth

Nc1n[nH]c2ccc([C@@H]3Nc4ccc5[nH]ncc5c4[C@H]4C5C=CC(C5)[C@@H]34)cc12 (stereo not given in full)
active: [2] -6.81% | [5] -10.8% | [10] 8.03% | [11] 8.61% | [16] 1.53% | [17] -31.4% | [19] 4.56%
inactive: [1] 14.1% | [3] 43.8% | [4] 41.8% | [6] 61.2% | [7] 14.3% | [8] 20.1% | [9] 30.3% | [12] 43.1% | [13] 25.5% | [14] 17.8% | [15] 20.3% | [18] 68.6%

CN(C)c1ccc(NC(=O)c2ccc(/C=C/C(=O)c3ncc[nH]3)cc2)cc1
active: [17] 6.24%
inactive: [1] 59.8% | [2] 89.1% | [3] 76.1% | [4] 54.7% | [5] 25.4% | [6] 94.1% | [7] 59.4% | [8] 63.1% | [9] 47.1% | [10] 20.2% | [12] 87.9% | [13] 71.8% | [14] 67.4% | [15] 56.2% | [16] 74.6% | [18] 91.7% | [19] 67.8%

COC(=O)[C@@H]1CCCN1C(=O)[C@@H]1CCCN1C(=O)[C@H](Cc1ccccc1)NC(=S)Nc1cc(C(F)(F)F)cc(C(F)(F)F)c1
inactive: [1] 89.2% | [2] 80.2% | [3] 89.7% | [4] 89.8% | [5] 84.8% | [6] 58.9% | [8] 15.6% | [9] 82.4% | [10] 40.4% | [12] 94.8% | [13] 62.8% | [14] 83.8% | [15] 35% | [16] 92.9% | [17] 94% | [18] 11.8%
active: [7] -11.4%

COc1cccc(/C=N/NC(=O)c2ccccc2Nc2ccnc(C(F)(F)F)c2)c1O
active: [2] -20.2% | [4] -6.28% | [5] -6.96% | [9] -2.01% | [12] 1.24% | [17] 0.849% | [18] 8.18% | [19] -30.1%
inactive: [1] 30.8% | [3] 17.4% | [6] 29.4% | [7] 18.6% | [8] 14.3% | [10] 22.8% | [11] 33.7% | [13] 42.6% | [14] 21% | [15] 18.9% | [16] 18.6%

CNc1ccc(-c2cc(=O)oc3ccc(Cl)cc23)cc1
inactive: [1] 18.5% | [2] 48.1% | [3] 54.4% | [4] 26.2% | [6] 37.3% | [8] 10.1% | [9] 37.3% | [10] 18% | [11] 11% | [12] 110% | [13] 16.2% | [14] 43.1% | [15] 27.6% | [16] 18.1% | [18] 38% | [19] 25.4%
active: [5] 6.78% | [7] -25.3% | [17] -2.97%

COc1cc2c(cc1-c1c(C)noc1C)ncc1nc(C3CCOCC3)n([C@H](C)COC(F)F)c12
inactive: [1] 60.1% | [2] 55.2% | [3] 41.2% | [4] 35.2% | [5] 59.2% | [6] 36.9% | [7] 31.2% | [9] 48% | [20] 31.6% | [10] 69.2% | [11] 30.5% | [12] 71.7% | [13] 46.3% | [14] 54.8% | [15] 65.5% | [16] 49.7% | [17] 33.6% | [18] 31.8%

COc1ccc(C2Nc3c(c(C(C)(C)C)nn3-c3ccccc3)C(=O)CS2)cc1 (stereo not given)
inactive: [1] 99.6% | [2] 98.2% | [3] 104% | [4] 106% | [5] 106% | [6] 91.7% | [7] 84.5% | [8] 89.3% | [9] 113% | [10] 101% | [11] 98.5% | [12] 98% | [13] 94.2% | [14] 103% | [15] 98% | [17] 109% | [18] 101% | [19] 112%

CC[C@@H]1O[C@H](O[C@@H](c2cnc[nH]2)[C@H](NC(=O)c2nc([C@H](CC(N)=O)NC[C@@H](N)C(N)=O)nc(N)c2C)C(=O)N[C@H](C)[C@H](O)[C@H](C)C(=O)N[C@@H](C(=O)NCCc2nc(-c3nc(C(=O)NCCCCN=C(N)N)cs3)cs2)[C@@H](C)O)[C@H](O[C@@H]2O[C@H](CO)[C@H](O)[C@H](OC(N)=O)[C@@H]2O)[C@H](C)[C@@H]1C
inactive: [8] 36.6%

CC(C)c1c(C(=O)c2ccccc2)c(-c2ccccc2)c(-c2ccc(F)cc2)n1CC[C@@H](O)C[C@@H](O)CC(=O)O
inactive: [8] 100%
